The record followed here is PubChem BioAssay (NCATS).

Records with an inconclusive call do not appear. Activity calls are given as the source filed them. The call rests on the fitted dose curve; in most records, active means well fitted curve in the direction sought with a large enough effect; inconclusive means small, poorly fitted or top-dose-only effect, or another doubt; inactive means no such curve, though single readings can be large; an effect the other way counts as inactive or inconclusive.

One test has as its system HACAT. Put plainly: qHTS assay to identify novel small-molecules to repurpose for Merkel cell carcinoma treatment (AID 1296009). Further: nearly all actives have a fitted effect of over 60% in size. Further: potency means the concentration at half of the fitted maximal effect. As to conditions: MCC and control cell lines, CellTiter-Glo viability, 72 h; at 44.8 µM (top of the series) unless noted. In outline: (§1)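 CellTiter-Glo luminescence after 72 hr compound exposure at 37 degree celsius gave cell viability. Libraries NPC and MIPE were run as 8- and 11-point dose responses; RLUs normalized to DMSO (negative) and no-cell (cytotoxicity) controls.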
For orientation: qHTS replaces the single test concentration by a dilution series.

A further test has as its system HEK293T. Described as above. The following applies: MCC and control cell lines, CellTiter-Glo viability, 72 h; at 44.8 µM (top of the series). In outline:
as §1
For orientation: In ATP-based viability assays light output follows the ATP content of the culture.

The next test relates to MCC-13. The test is described as above. The following applies: MCC and control cell lines, CellTiter-Glo viability, 72 h; series mostly up to 46 µM. In outline: as §1
A further test has as its system MCC-26. The description is as above. As to conditions: MCC and control cell lines, CellTiter-Glo viability, 72 h; series mostly up to 46 µM. The gist of the method: as §1
The next test concerns MKL-1. The description is as above. The following applies: MCC and control cell lines, CellTiter-Glo viability, 72 h; series mostly up to 46 µM. In outline: as §1
The test system of the next test is MKL-2. The description is as above. The following applies: MCC and control cell lines, CellTiter-Glo viability, 72 h; series mostly up to 46 µM. In outline:
as §1

For the next test, the system named is NIH3T3. The description is as above. As to conditions: MCC and control cell lines, CellTiter-Glo viability, 72 h; at 44.8 µM (top of the series) unless noted. In outline:
as §1

The subject of a further test is UISO. The test is described as above. As to conditions: MCC and control cell lines, CellTiter-Glo viability, 72 h; series mostly up to 46 µM. In outline: as §1
A further test deals with WaGa. Described as above. As to conditions: MCC and control cell lines, CellTiter-Glo viability, 72 h; series mostly up to 46 µM. The gist of the method:
as §1

A further test has as its system C33A. The test is described as follows: Primary qHTS to identify gynecologic anti-cancer compounds using libraries of approved drugs and bioactive compounds (AID 1345084). Further: nearly all actives have a fitted effect of over 55% in size. As to conditions: Gynecologic cancer cell panel viability, ATPlite luminescence, 48 h; series mostly up to 57.5 µM. In outline: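 Five-point cytotoxicity, 48 h drug exposure at 37 C, 5% CO2, on cells seeded 16 h beforehand. ATP content read by ATPlite luminescence.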

For `FC(F)(F)c1cccc(C2=CCN(CCc3ccc4ccccc4c3)CC2)c1`, the call in the test with HACAT, in the test on HEK293T and in the test with NIH3T3 was inactive. In addition, the Potency entry in the test on MCC-13, in the test with MCC-26, with MKL-1, in the test on MKL-2, with UISO and with WaGa was “inactive” each time. The Potency result with C33A was “inactive”.

With `CC1OC(C)OC(C)O1` (stereo not given), the compound was called inactive in the test with HACAT and with NIH3T3. In addition, the Potency entry in the test on MCC-13, in the test on MCC-26, with MKL-1, with MKL-2, with UISO and in the test with WaGa was “inactive” in each case. For the same compound, in the test with C33A, the Potency entry was “inactive”.

Turning to `O=C(O)C(=O)c1cn(Cc2ccccc2)c2ccc(-c3ccc(OC(F)(F)F)cc3)cc12`, the outcome in the test with HACAT and with HEK293T was inactive. The Potency entry in the test with MCC-13, with MCC-26, in the test with MKL-1, with MKL-2, with UISO and in the test on WaGa was “inactive” in each case. In the test on C33A, the Potency entry is “inactive”.

With `O=P1(NCCCl)OCCCN1CCCl` (stereo not given), the compound was classed as inactive in the test on HACAT. The Potency entry with MCC-13, in the test on MCC-26, in the test on MKL-1, with MKL-2, in the test with UISO and with WaGa was “inactive” each time. Besides, the Potency entry in the test on C33A is “inactive”.

As for `CNCC(O)c1ccc(O)cc1` (stereo not given), the outcome in the test with HACAT and in the test on NIH3T3 was inactive. Besides, the Potency entry in the test with MCC-13, with MCC-26, in the test on MKL-1, in the test on MKL-2, with UISO and with WaGa was “inactive” each time. In the test on C33A, the Potency result was “inactive”.

Consider `CC(=O)[C@H]1CC[C@H]2[C@@H]3CC[C@H]4C[C@](C)(O)CC[C@]4(C)[C@H]3CC[C@]12C`, for which the result in the test on HACAT, in the test on HEK293T and with NIH3T3 was inactive. In addition, the Potency entry with MCC-13, with MCC-26, with MKL-1, in the test on MKL-2, in the test with UISO and in the test on WaGa was “inactive” each time. The Potency entry with C33A is “inactive”.

Consider `C#CCOC(C(=O)OCCN(C)C)(c1ccccc1)c1ccccc1`, for which the outcome in the test on HACAT and in the test on NIH3T3 was inactive. The Potency entry with MCC-13, in the test with MCC-26, with MKL-1, in the test with MKL-2, in the test on UISO and with WaGa was “inactive” throughout. Moreover, the Potency result in the test with C33A is “inactive”.

With `N[C@@H]1C[C@H]1c1ccccc1`, the compound was called inactive with HACAT. Besides, the Potency entry in the test with MCC-13, with MCC-26, in the test on MKL-1, in the test with MKL-2, in the test with UISO and in the test with WaGa was “inactive” each time. For the same compound, in the test on C33A, the Potency result was “inactive”.

As for `N[C@@H](Cc1ccc(Oc2cc(I)c(O)c(I)c2)c(I)c1)C(=O)O`, the compound was called inactive in the test on HACAT and in the test with HEK293T. Besides, the Potency result with MCC-13, in the test on MCC-26, in the test with MKL-1, in the test with MKL-2, with UISO and with WaGa was “inactive” in each case. In addition, in the test with C33A, the Potency result was “inactive”.

With `CC(C)(N)Cc1ccc(Cl)cc1`, the compound was classed as inactive in the test with HACAT and in the test with NIH3T3. The Potency entry in the test with MCC-13, with MCC-26, in the test on MKL-1, in the test on MKL-2, with UISO and with WaGa was “inactive” each time. Further, the Potency entry in the test with C33A was “inactive”.

As to `CCC(COC(=O)c1cc(OC)c(OC)c(OC)c1)(c1ccccc1)N(C)C` (stereo not given), the call with HACAT and in the test on NIH3T3 was inactive. Further, the Potency result with MCC-13, in the test with MCC-26, with MKL-1, with MKL-2, in the test with UISO and in the test on WaGa was “inactive” each time. Also, in the test with C33A, the Potency entry is “inactive”.

Take `O=C1CC[C@@]2(O)[C@H]3Cc4ccc(O)c5c4[C@@]2(CCN3CC2CC2)[C@H]1O5`: the call with HACAT and in the test with NIH3T3 was inactive. The Potency result with MCC-13, in the test with MCC-26, in the test with MKL-1, in the test with MKL-2, in the test on UISO and in the test with WaGa was “inactive” each time. In addition, the Potency result in the test with C33A was “inactive”.

Regarding `CC1=C2C[C@@H]3[C@@H](CC=C4C[C@@H](O)CC[C@@]43C)[C@@H]2CC[C@]12O[C@H]1C[C@H](C)CN[C@H]1[C@H]2C`, the call with HACAT was inactive. Further, the Potency result in the test on MCC-13, in the test with MCC-26, with MKL-1, with MKL-2, with UISO and in the test on WaGa was “inactive” in each case.

As for `NCC1(CC(=O)O)CCCCC1`, the call in the test on HACAT and in the test with HEK293T was inactive. Moreover, the Potency result in the test on MCC-13, with MCC-26, in the test on MKL-1, in the test on MKL-2, in the test on UISO and in the test with WaGa was “inactive” throughout. Besides, in the test on C33A, the Potency result is “inactive”.

For the compound `CN(C)CCc1ccc(O)cc1`, the outcome with HACAT and in the test on HEK293T was inactive. Also, the Potency entry with MCC-13, with MCC-26, with MKL-1, in the test with MKL-2, in the test on UISO and with WaGa was “inactive” each time. In addition, in the test on C33A, the Potency entry is “inactive”.

For the compound `N#CC(C#N)=Cc1ccc(O)c(O)c1`, the compound was called inactive in the test on HACAT. Further, the Potency result in the test on MCC-13, in the test with MCC-26 and in the test on C33A was “inactive” in each case. The Potency in the test on MKL-1 is 7.5 µM (active); in the test on WaGa, 13.3 µM (active).

As for `O=c1[nH]c2ccccc2n1CCCN1CCC(n2c(=O)[nH]c3cc(Cl)ccc32)CC1`, the Potency entry in the test on MCC-13, in the test on MCC-26, in the test on MKL-1, in the test with MKL-2, in the test on UISO and in the test with WaGa was “inactive” each time. Besides, the Potency entry with C33A was “inactive”. Further, the outcome in the test with NIH3T3 was inactive.

`CC[C@@H](CO)NC(=O)[C@@H]1C=C2c3cccc4c3c(cn4C)C[C@H]2N(C)C1`: the call with HACAT was inactive. Moreover, the Potency result with MCC-13, in the test with MCC-26 and in the test with C33A was “inactive” each time. For the same compound, the Potency in the test with MKL-1 was 21.1 µM (active).

For the compound `Cc1cccc(C)c1NC(=O)CN1CCCC1=O`, the compound was called inactive with HEK293T. In addition, the Potency entry with MCC-13, in the test on MCC-26, in the test on MKL-1, with MKL-2, in the test with UISO and in the test with WaGa was “inactive” each time. Further, the Potency entry in the test on C33A is “inactive”.

On to `CC[N+](CC)(CC)CC`, for which the Potency result in the test with MCC-13, with MCC-26, in the test on MKL-1, in the test on MKL-2, in the test with UISO and in the test on WaGa was “inactive” throughout. The Potency result in the test with C33A was “inactive”. In addition, the result in the test with NIH3T3 was inactive.

In the case of `COc1ccc(C(CN(C)C)C2(O)CCCCC2)cc1` (stereo not given), the outcome in the test on HEK293T and with NIH3T3 was inactive. In addition, the Potency result in the test on MCC-13, in the test with MCC-26, with MKL-1, in the test on MKL-2, in the test with UISO and with WaGa was “inactive” in each case. Moreover, the Potency entry in the test on C33A is “inactive”.

As for `CC(=O)Nc1cc([As](=O)(O)O)ccc1O`, the Potency result with MCC-13, with MCC-26, in the test with MKL-1, in the test with MKL-2, with UISO and in the test on WaGa was “inactive” throughout. Besides, the Potency entry in the test on C33A is “inactive”. Also, in the test on NIH3T3, the compound was called inactive.
